The full list was thinned out, with hits kept by preference.
TDP1 cell CPT = DT40-hTDP1 cell growth loss with CPT | Potency, µM (titrated, usually from 46.2 µM), for inactives: at the highest dose activity change, negative = growth inhibition, actives largely listed as inhibitors | actives 12% (n = 420,000) | chicken DT40 Tdp1-/-;hTDP1 cells + 20 nM CPT, ATP luminescence, 48 h | AID 686979; further: potency means the concentration at half of the fitted maximal effect; nearly all actives have a fitted effect of over 55% in size
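Chicken DT40 Tdp1-/- cells stably complemented with human TDP1 were seeded at 400 cells/well in medium containing 20 nM camptothecin, exposed to pin-transferred compounds, and grown at 37 °C for at least 48 hr. Viability was read as ATP luminescence.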
DT40 TDP1 no CPT = qHTS for Inhibitors of human tyrosyl-DNA phosphodiesterase 1 (TDP1): qHTS in cells in absence of CPT. DT40 Tdp1-/- hTDP1 cells, no CPT, ATP luminescence, 48 h. Potency, µM (highest dose often 46.2 µM), without a hit: top-dose activity change, negative = growth inhibition, actives largely listed as inhibitors. actives 15% (n = 420,000). AID 686978, 2013; further: potency means the concentration at half of the fitted maximal effect; nearly all actives have a fitted effect of over 55% in size
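Camptothecin absent (DMSO only). Human TDP1-complemented DT40 knockout cells, 400 cells/well, 37 °C for minimum 48 hr; ATP measured via CellTiter-Glo, 30 min dark incubation, luminescence.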
HT1080-NT tox = kills 2HG-producing HT-1080-NT fibrosarcoma cells; actives 1.6% (n = 360,000); AID 686970; HT-1080-NT fibrosarcoma viability, CellTiter-Glo ATP luminescence, 48 h; Potency, µM (series often up to 46.1 µM), inactives show at the highest dose activity, negative = less viability, most hits filed as cytotoxic;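 further: NT is the 2HG producing partner of a matched IDH1 knockdown line; potency means the concentration at half of the fitted maximal effect; 0% = DMSO-treated cells and -100% = media-only wells without cells; nearly all actives have a fitted effect of over 55% in size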
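Luminescent CellTiter-Glo readout after 48 hours of compound exposure at 37 degrees C defined viability of HT-1080-NT cells. Activity was normalized to DMSO wells and cell-free media wells; concentration-response curves were fitted and assigned curve classes.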
ALOX12 inh = blocks human arachidonate 12S-lipoxygenase | P18054 | purified 12hLO, xylenol orange hydroperoxide absorbance | Potency, µM (series often up to 108 µM), for the others: at the highest dose activity change, negative = inhibition, usual class: inhibitors | actives 1.1% (n = 580,000); further: potency means the concentration at half of the fitted maximal effect
Target sequence (P18054 whole entry, looked up): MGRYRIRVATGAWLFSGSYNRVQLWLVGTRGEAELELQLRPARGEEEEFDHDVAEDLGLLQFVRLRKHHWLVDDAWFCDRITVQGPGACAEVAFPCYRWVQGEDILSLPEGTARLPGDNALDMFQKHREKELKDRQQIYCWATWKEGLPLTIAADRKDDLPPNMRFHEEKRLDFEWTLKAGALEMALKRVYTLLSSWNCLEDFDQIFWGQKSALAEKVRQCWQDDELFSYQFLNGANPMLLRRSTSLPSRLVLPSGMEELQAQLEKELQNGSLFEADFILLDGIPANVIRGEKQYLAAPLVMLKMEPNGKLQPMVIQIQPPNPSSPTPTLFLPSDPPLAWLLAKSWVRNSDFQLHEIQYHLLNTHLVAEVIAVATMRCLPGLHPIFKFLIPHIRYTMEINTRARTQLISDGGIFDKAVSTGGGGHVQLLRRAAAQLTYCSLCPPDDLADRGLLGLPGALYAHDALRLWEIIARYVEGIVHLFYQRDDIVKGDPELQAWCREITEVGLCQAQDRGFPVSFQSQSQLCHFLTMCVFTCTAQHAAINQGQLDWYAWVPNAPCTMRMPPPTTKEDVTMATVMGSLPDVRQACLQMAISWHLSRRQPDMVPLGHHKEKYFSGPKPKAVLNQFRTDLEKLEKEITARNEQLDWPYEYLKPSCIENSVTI
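Purified human 12hLO at 150 nM in 25 mM Hepes, 0.01% Triton X-100, pH 7.0, preincubated 15 min at room temperature with compound. Reaction started with 40 uM arachidonic acid, 30 min at room temperature. Hydroperoxide measured by Fe-xylenol orange, 573/405 nm absorbance ratio.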
IL1B secr inh = blocks inflammasome-driven IL-1 beta release; THP-1 LPS/ATP IL-1B secretion, AlphaLISA, 16 h; active compounds read low; activity change, % at 57.5 µM; actives 4.7% (n = 360,000); AID 743279; in the data active means activity change below about -50%; inconclusive means mostly about -30% to -49%
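Secreted IL-1B measured by AlphaLISA bead assay after 16 h compound exposure of THP-1 cells; compounds (final up to 57.5 uM) added 1 h before LPS (250 ng/mL) and ATP (1.25 mM) stimulation; lower signal means less secretion.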
HT1080 IDH1KD tx = kills HT-1080 cells with IDH1 knockdown; actives 2% (n = 360,000); Potency, µM (highest dose often 46.1 µM), for the others: at the highest dose activity, negative = toxicity, usual class: cytotoxic; AID 686971; HT-1080 IDH1 knockdown viability, ATP luminescence, 48 h;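 further: potency means the concentration at half of the fitted maximal effect; 0% = DMSO wells and -100% = cell-free medium wells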
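CellTiter-Glo luminescence after 48 h compound exposure at 37 degrees C of IDH1-knockdown HT-1080 cells in 5% FBS RPMI. %Activity scaled between DMSO wells and cell-free media wells, with curves fitted and assigned curve classes.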
Starred values were filed as active, the others as inactive. Unless noted, the call rests on the fitted dose curve; in most records, active means well fitted curve in the direction sought with a large enough effect; inconclusive means small, poorly fitted or top-dose-only effect, or another doubt; inactive means no such curve, though single readings can be large; an effect the other way counts as inactive or inconclusive. Unless noted, on the % scale 0 is the no-effect control and ±100 the full control effect.

CC(=O)Nc1ccc(S(=O)(=O)Nc2ccc(Cc3ccncc3)cc2)cc1 was read as TDP1 cell CPT inconclusive, DT40 TDP1 no CPT 9.2µM*, HT1080-NT tox inconclusive, ALOX12 inh 7%, IL1B secr inh -5 and HT1080 IDH1KD tx -6%.
`O=c1[nH]c(CSc2nc3ccccc3o2)nc2cc(Cl)ccc12` gave ALOX12 inh 8.9µM*.
For OCCNCCCOc1cc(Cl)ccc1Cl the results were TDP1 cell CPT inconclusive, DT40 TDP1 no CPT 18µM*, HT1080-NT tox inconclusive, ALOX12 inh 2%, IL1B secr inh -2 and HT1080 IDH1KD tx -18%.
Screening COCCC(=O)N(Cc1ccc2c(c1)OCO2)C(C(=O)NC1CCCCC1)c1ccncc1 (stereo not given) returned TDP1 cell CPT -7%, DT40 TDP1 no CPT inconclusive, HT1080-NT tox 1%, ALOX12 inh inconclusive, IL1B secr inh 21 and HT1080 IDH1KD tx -3%.
`O=C(CC[C@H]1O[C@@H](n2cnc3c(NC(=O)c4ccccc4)ncnc32)[C@H](O)[C@@H]1O)NCC1CCCCC1` gave TDP1 cell CPT -1%, DT40 TDP1 no CPT -4%, HT1080-NT tox 18%, ALOX12 inh -6%, IL1B secr inh -4 and HT1080 IDH1KD tx 22%.
Screening CCOc1ccc2nc(Nc3nc(C)c(CCC(C)C)c(=O)[nH]3)nc(C)c2c1 returned ALOX12 inh -2%.
Screening COc1ccc(Nc2nc(N3CCN(c4ccc(F)cc4)CC3)nc3c2cnn3C)cc1 returned ALOX12 inh -57%.
For O=C(/C=C/c1cn(-c2ccccc2)nc1-c1cccnc1)NCCN1CCOCC1 the results were TDP1 cell CPT -25%, DT40 TDP1 no CPT inconclusive, HT1080-NT tox 4%, ALOX12 inh -2%, IL1B secr inh -17 and HT1080 IDH1KD tx 0%.
For COc1cccc(-n2nnc(S(=O)(=O)c3ccc(C)cc3)c2N)c1 the results were TDP1 cell CPT inconclusive, DT40 TDP1 no CPT 23µM*, HT1080-NT tox 0%, ALOX12 inh 11%, IL1B secr inh 0 and HT1080 IDH1KD tx 1%.
COc1ccc(C(=O)c2sc3nc(-c4ccccc4)ccc3c2N)cc1 was read as TDP1 cell CPT -54%, DT40 TDP1 no CPT -53%, HT1080-NT tox 4%, IL1B secr inh -26 and HT1080 IDH1KD tx -23%.
`CCOC(=O)CSc1ncnc2c1c(-c1ccccc1)cn2-c1ccc(OC)cc1` gave TDP1 cell CPT -3%, DT40 TDP1 no CPT -10%, HT1080-NT tox -6%, ALOX12 inh -4%, IL1B secr inh 24 and HT1080 IDH1KD tx -3%.
For Cc1ccc(S(=O)(=O)N2CCN(C(=O)c3cc4c(s3)CCCC4)CC2)cc1 the results were TDP1 cell CPT inconclusive, DT40 TDP1 no CPT 16µM*, HT1080-NT tox 0%, ALOX12 inh -11%, IL1B secr inh 4 and HT1080 IDH1KD tx 4%.
For Cc1cc(N2C(=O)C(O)=C(C(=O)c3cc4ccccc4o3)C2c2ccc(Cl)cc2)no1 (stereo not given) the results were TDP1 cell CPT -11%, DT40 TDP1 no CPT -8%, HT1080-NT tox 0%, ALOX12 inh 40µM*, IL1B secr inh -9 and HT1080 IDH1KD tx -11%.
COc1ccccc1/C=C/C(=O)OCC(=O)Nc1cc(C(F)(F)F)ccc1N1CCOCC1 was read as TDP1 cell CPT 4.1µM*, DT40 TDP1 no CPT 2.6µM*, HT1080-NT tox inconclusive, ALOX12 inh 1%, IL1B secr inh 35 and HT1080 IDH1KD tx inconclusive.
Screening Cc1ccc(S(=O)(=O)Nc2ccc(-c3csc(-c4ccccc4)n3)cc2)cc1 returned TDP1 cell CPT inconclusive, DT40 TDP1 no CPT inconclusive, HT1080-NT tox -12%, ALOX12 inh inconclusive, IL1B secr inh -97* and HT1080 IDH1KD tx -16%.
For OCCN1CCN(CC#CCC(c2ccccc2)c2ccccc2)CC1 the results were TDP1 cell CPT inconclusive, DT40 TDP1 no CPT inconclusive, HT1080-NT tox -14%, ALOX12 inh 184%, IL1B secr inh -27 and HT1080 IDH1KD tx -4%.
For O=C(O)Cn1c(C(F)(F)F)nc2ccccc21 the results were TDP1 cell CPT 2%, DT40 TDP1 no CPT -28%, HT1080-NT tox 15%, ALOX12 inh -17%, IL1B secr inh 10 and HT1080 IDH1KD tx 11%.
Screening O=C(Nc1c(NCC2CCCCC2)c2ccccc2oc1=O)c1cccs1 returned ALOX12 inh -6%.
Screening CS(=O)(=O)N(Cc1cccnc1)C1CN(C(=O)Nc2ccc3c(c2)OCCO3)C1 returned ALOX12 inh -4%.
`Fc1ccc(N/N=C/C=C/c2ccccc2)c(F)c1` gave TDP1 cell CPT inconclusive, DT40 TDP1 no CPT inconclusive, HT1080-NT tox -1%, ALOX12 inh 40µM*, IL1B secr inh inconclusive and HT1080 IDH1KD tx -1%.
For COc1cc(C(=O)N2CCC(n3c(=O)[nH]c4ccccc43)CC2)nc2ccccc12 the results were ALOX12 inh -3%.
For CCCC(=O)OCCNc1cc(Sc2nc3ccccc3[nH]2)c2nonc2c1[N+](=O)[O-] the results were TDP1 cell CPT 2.3µM*, DT40 TDP1 no CPT 3.3µM*, HT1080-NT tox 21µM*, ALOX12 inh inconclusive, IL1B secr inh -104* and HT1080 IDH1KD tx inconclusive.
For Cc1ccccc1-c1noc(-c2cc(-c3ccc(F)cc3)n[nH]2)n1 the results were TDP1 cell CPT 21µM*, DT40 TDP1 no CPT 23µM* and ALOX12 inh -13%.
CCC(C)C(=O)Nc1c(C(=O)OC)n(CC2CCCO2)c2ncc(NC(C)CO)cc12 (stereo not given) was read as ALOX12 inh 31%.
For COCCNC(=S)N/N=C(\C)c1cccc(C(F)(F)F)c1 the results were TDP1 cell CPT inconclusive, DT40 TDP1 no CPT 21µM*, HT1080-NT tox 20%, ALOX12 inh inconclusive, IL1B secr inh -9 and HT1080 IDH1KD tx 19%.

Screens deposited in PubChem by National Center for Advancing Translational Sciences (NCATS).
